Results as given in PubChem BioAssay (NCATS).
Several values for one entry are separate records, joined by “and”; a condition that tells them apart may be missing. Equal values may be shown once. Inconclusive results are not listed. Activity calls are given as the source filed them. Calls follow the shape of the dose curve; as a rule, active = well fitted inhibition curve with a large enough effect; inconclusive = small, poorly fitted or top-dose-only effect; inactive = flat fitted curve, though single readings scatter.

Experiments:
CRL-7250 [1] = assay: Cytotoxic Profiling of Annotated Libraries Using Quantitative High-Throughput Screening (AID 1296008); conditions: Five cell lines viability, CellTiter-Glo ATP luminescence, 48-72 h; max response: stronger effect = lower value; as to max response: % is scaled to controls: 0 for no effect and ±100 for the full control effect
Procedure, shortened: (§1)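 Compounds were pin-transferred onto cells and incubated 48 or 72 hr at 37 degree Celsius, 95% humidity. CellTiter-Glo was added, plates sat 10 min at room temperature, then ATP-coupled luminescence was imaged as the viability read-out.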

HaCat [2] = assay: as above; conditions: Five cell lines viability, CellTiter-Glo ATP luminescence, 48-72 h; max response: stronger effect = lower value
Procedure, shortened: as §1

KB-3-1 = assay: as above; conditions: Five cell lines viability, CellTiter-Glo ATP luminescence, 48-72 h; max response: stronger effect = lower value
Procedure, shortened: as §1

NIH3T3 [3] = assay: as above; conditions: Five cell lines viability, CellTiter-Glo ATP luminescence, 48-72 h; max response: stronger effect = lower value
Procedure, shortened: as §1

HACAT [4] = assay: qHTS assay to identify novel small-molecules to repurpose for Merkel cell carcinoma treatment (AID 1296009); conditions: MCC and control cell lines, CellTiter-Glo viability, 72 h; at 44.8 µM (top of the series) unless noted; also: potency is read from the fitted curve at half-maximal effect
Procedure, shortened: (§2)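 qHTS format: cells treated with library compounds in DMSO across 8 (NPC) or 11 (MIPE) concentrations. Readout after 72 hr at 37 degree celsius was CellTiter-Glo luminescence.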

MCC-13 = assay: as above; conditions: MCC and control cell lines, CellTiter-Glo viability, 72 h; series mostly up to 46 µM
Procedure, shortened: as §2

MCC-26 = assay: as above; conditions: MCC and control cell lines, CellTiter-Glo viability, 72 h; series mostly up to 46 µM
Procedure, shortened: as §2

MKL-1 = assay: as above; conditions: MCC and control cell lines, CellTiter-Glo viability, 72 h; series mostly up to 46 µM
Procedure, shortened: as §2

MKL-2 = assay: as above; conditions: MCC and control cell lines, CellTiter-Glo viability, 72 h; series mostly up to 46 µM
Procedure, shortened: as §2

UISO = assay: as above; conditions: MCC and control cell lines, CellTiter-Glo viability, 72 h; series mostly up to 46 µM
Procedure, shortened: as §2

WaGa = assay: as above; conditions: MCC and control cell lines, CellTiter-Glo viability, 72 h; series mostly up to 46 µM
Procedure, shortened: as §2

TAB109 = assay: qHTS profiling for inhibitors of Plasmodium falciparum proliferation (AID 504749); also: potency is read from the fitted curve at half-maximal effect; conditions: P. falciparum in erythrocytes, SYBR Green DNA, 72 h; series mostly up to 28.7 µM
Procedure, shortened: (§3)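 Parasite proliferation within erythrocytes, 72 h exposure. Endpoint: SYBR Green I fluorescence after overnight lysis at room temperature. Controls: 0.29 uM artemisinin, DMSO.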

TAB165 = assay: as above; conditions: P. falciparum in erythrocytes, SYBR Green DNA, 72 h; series mostly up to 28.7 µM
Procedure, shortened: as §3

NIH3T3 [5] = assay: qHTS assay to identify novel small-molecules to repurpose for Merkel cell carcinoma treatment (AID 1296009); conditions: MCC and control cell lines, CellTiter-Glo viability, 72 h; at 44.8 µM (top of the series) unless noted; also: potency is read from the fitted curve at half-maximal effect
Procedure, shortened: as §2

CRL-7250 [6] = assay: as above; conditions: MCC and control cell lines, CellTiter-Glo viability, 72 h; at 44.8 µM (top of the series) unless noted
Procedure, shortened: as §2

SC27B = assay: qHTS profiling for inhibitors of Plasmodium falciparum proliferation (AID 504749); also: potency is read from the fitted curve at half-maximal effect; conditions: P. falciparum in erythrocytes, SYBR Green DNA, 72 h; series mostly up to 28.7 µM
Procedure, shortened: as §3

TAB113 = assay: as above; conditions: P. falciparum in erythrocytes, SYBR Green DNA, 72 h; series mostly up to 28.7 µM
Procedure, shortened: as §3

W2 = assay: as above; conditions: P. falciparum in erythrocytes, SYBR Green DNA, 72 h; series mostly up to 28.7 µM
Procedure, shortened: as §3
Also: nearly all actives have a fitted effect of over 60% in size.

CNCC(=O)c1ccc(O)c(O)c1
inactive: max response (CRL-7250 [1]) 0.325% | outcome (HaCat [2]) | max response (KB-3-1) -7.67% | max response (NIH3T3 [3]) -2.19% | outcome (HACAT [4]) | outcome (MCC-13) | Potency (MCC-26) | Potency (MKL-1) | Potency (MKL-2) | Potency (UISO) | Potency (WaGa)

COC1CC(=C(c2cccs2)c2cccs2)C[N+](C)(C)C1 (centres undefined)
active: Potency (TAB109) 10 µM | Potency (TAB165) 14.1 µM | Potency (MKL-1) 21.1 µM | Potency (MKL-2) 7.5 µM | Potency (WaGa) 11.9 µM
inactive: max response (CRL-7250 [1]) -1.67% | max response (HaCat [2]) 2.01% | max response (KB-3-1) 0.141% | max response (NIH3T3 [3]) 0.648% | outcome (MCC-13) | Potency (MCC-26)

C#CC(O)(C=CCl)CC (centres undefined)
inactive: max response (CRL-7250 [1]) -0.331% | outcome (HaCat [2]) | outcome (NIH3T3 [3]) | outcome (HACAT [4]) | outcome (MCC-13) | Potency (MKL-1) | Potency (MKL-2) | outcome (NIH3T3 [5]) | Potency (UISO) | Potency (WaGa)

O=C1OC(CCN2CCCCC2)OC1(c1ccccc1)c1ccccc1 (centres undefined)
active: Potency (MKL-1) 21.1 µM | Potency (MKL-2) 6.68 µM
inactive: max response (CRL-7250 [1]) -20% | max response (HaCat [2]) 4.71% | Potency (MCC-26)

C[C@]12CC[C@H]3[C@@H](CCC4=CC(=O)CC[C@@H]43)[C@@H]1CC[C@@H]2OC(=O)CCC1CCCCC1
active: Potency (WaGa) 18.8 µM
inactive: outcome (CRL-7250 [1]) | max response (HaCat [2]) 2.69% | outcome (NIH3T3 [3]) | outcome (CRL-7250 [6]) | outcome (MCC-13) | Potency (MCC-26) | Potency (MKL-1) | outcome (NIH3T3 [5])

Nc1ccccc1C(=O)O
inactive: Potency (SC27B) | Potency (TAB109) | Potency (TAB113) | Potency (TAB165) | Potency (W2) | max response (CRL-7250 [1]) -2.31% | outcome (HaCat [2]) | max response (KB-3-1) -19.2% | max response (NIH3T3 [3]) 3.28% | outcome (HACAT [4]) | outcome (MCC-13) | Potency (MCC-26) | Potency (MKL-1) | Potency (MKL-2) | Potency (UISO) | Potency (WaGa)

O=c1c(C2CC(c3ccc(-c4ccc(Br)cc4)cc3)Cc3ccccc32)c(O)sc2ccccc12 (centres undefined)
inactive: max response (CRL-7250 [1]) 0.288% | outcome (MCC-13) | Potency (MCC-26) | Potency (MKL-1) | Potency (MKL-2)

O=C(CCCN1CCC2(CC1)C(=O)NCN2c1ccccc1)c1ccc(F)cc1
inactive: max response (CRL-7250 [1]) -1.53% | outcome (HaCat [2]) | max response (KB-3-1) -7.2% | outcome (NIH3T3 [3]) | outcome (HACAT [4]) | outcome (MCC-13) | Potency (MKL-1) | Potency (MKL-2) | outcome (NIH3T3 [5]) | Potency (UISO) | Potency (WaGa)

O=c1oc2ccccc2c(O)c1Cc1c(O)c2ccccc2oc1=O
inactive: Potency (SC27B) | Potency (TAB109) | Potency (TAB113) | Potency (TAB165) | Potency (W2) | outcome (HaCat [2]) | outcome (NIH3T3 [3]) | outcome (HACAT [4]) | outcome (MCC-13) | Potency (MCC-26) | Potency (MKL-1) | Potency (MKL-2) | outcome (NIH3T3 [5]) | Potency (UISO) | Potency (WaGa)

COCCCOc1ccnc(CS(=O)c2nc3ccccc3[nH]2)c1C (centres undefined)
inactive: outcome (CRL-7250 [6])

C[C@]12CC[C@@H]3c4ccc(OC(=O)N(CCCl)CCCl)cc4CC[C@H]3[C@@H]1CC[C@@H]2O
inactive: Potency (SC27B) | Potency (TAB109) | Potency (TAB113) | Potency (TAB165) | Potency (W2) | max response (KB-3-1) -1.74% | outcome (MCC-13) | Potency (MKL-1) | Potency (MKL-2) | Potency (UISO) | Potency (WaGa)

Clc1ccc2c(c1)C(c1ccccc1)=NCc1nncn1-2
inactive: Potency (SC27B) | Potency (TAB109) | Potency (TAB113) | Potency (TAB165) | Potency (W2) | max response (KB-3-1) 2.88%

O=C1Nc2ccc(Cl)cc2C(c2ccccc2)=NC1O (centres undefined)
inactive: Potency (SC27B) | Potency (TAB109) | Potency (TAB113) | Potency (TAB165) | Potency (W2) | max response (KB-3-1) -4.67% and -16.2%

O=C1CN=C(c2ccccc2)c2cc([N+](=O)[O-])ccc2N1
inactive: Potency (SC27B) | Potency (TAB109) | Potency (TAB113) | Potency (TAB165) | Potency (W2) | outcome (HaCat [2]) | max response (KB-3-1) 3.93% | max response (NIH3T3 [3]) -0.271% | outcome (HACAT [4]) | outcome (MCC-13) | Potency (MCC-26) | Potency (MKL-1) | Potency (MKL-2) | Potency (UISO) | Potency (WaGa)

Cc1ccccc1OCC(O)CO (centres undefined)
inactive: outcome (CRL-7250 [6])

O=C1Nc2ccc(Cl)cc2C(c2ccccc2Cl)=NC1O (centres undefined)
inactive: Potency (SC27B) | Potency (TAB109) | Potency (TAB113) | Potency (TAB165) | Potency (W2) | max response (KB-3-1) 3.46%

O=C(Nc1ccc(Br)cc1)c1cc(Br)cc(Br)c1O
inactive: Potency (SC27B) | Potency (TAB109) | Potency (TAB113) | Potency (TAB165) | Potency (W2) | outcome (HaCat [2]) | max response (KB-3-1) -24% | max response (NIH3T3 [3]) -23.1% | outcome (HACAT [4]) | outcome (MCC-13) | Potency (MCC-26) | Potency (MKL-1) | Potency (MKL-2) | Potency (UISO)

CCCC(C)(COC(N)=O)COC(N)=O
inactive: Potency (SC27B) | Potency (TAB109) | Potency (TAB113) | Potency (TAB165) | max response (KB-3-1) 1.51%

c1ccc2sc(SN3CCOCC3)nc2c1
inactive: outcome (CRL-7250 [6])
